Structures are written as SMILES. Active and inactive are the calls of the source. A call without a number means that no potency is given here. Calls follow the shape of the dose curve; as a rule, active = well fitted curve in the direction sought with a large enough effect; inconclusive = small, poorly fitted or top-dose-only effect, or another doubt; inactive = no such curve, though single readings can be large or run the other way.
Potency is read from the fitted curve at half-maximal effect.

The assay is described as follows: Cellular Toxicity (caspase-3) BJ (AID 658). The note with it: BJ fibroblasts, luminescence; Potency: caspase-3 activation; series mostly up to 91.7 µM. An excerpt:
NIH Chemical Genomics Center [NCGC]
NIH Molecular Libraries Screening Centers Network [MLSCN]
National Institutes of Environmental Health Sciences [NIEHS]
National Toxicology Program [NTP]
We have developed a 1536-well cell-based assay for quantitative high throughput screening (qHTS) against a number of cell lines to determine in vitro caspase 3/7 activity of small molecules. This particular assay uses BJ cell line which is derived from normal human foreskin fibroblast.
NCGC Assay Protocol Summary:
The Caspase-Glo 3/7 assay (Promega) is a homogeneous method to measure caspase-3 and caspase-7 activities in cultured cells. The quantitation of caspase 3/7 activity is based on the cleavage of a peptide-aminoluciferin substrate. After caspase cleaves the substrate the free aminoluciferin is liberated and serves as the substrate of luciferase, which generates the light. The luminescent signal is proportional to amount of caspase 3/7 activity present.
Using the Caspase-Glo 3/7 assay, the amount of caspase 3/7 activity was measured in the BJ cell line with complete culture medium following compound treatment for 16 hours. The assay was performed in opaque white 1536-well plates. In the screen, staurosporine and tamoxifen were used as positive controls. Library compounds were measured for their ability to cause the activation of caspase 3/7 in the cell line, as reflected by an increase in luminescence signal, in a concentration-dependent manner. Data were normalized to the controls for basal activity (DMSO only) and 100% stimulation (10 uM staurosporine). AC50 values were determined from concentration-response data modeled with the standard Hill equation.
qHTS protocol for caspase 3/7 assay in the BJ cells
[Step] [Parameter] [Value] [Description]
1. Reagent; 5 uL; 1000 the BJ cells/well
2. Time; 5 hr; 37 °C incubation
4. Controls; 23 nL; Tamoxifen 0.23 uM to 100 uM & staurosporine 1.4 pM to 100 uM
5. Time; 16 hr; 37 °C incubation
6. Reagent; 5 uL; Caspase-Glo 3/7 reagent
7. Time; 1 hr; Room Temperature
8. Detection; Luminescence; Viewlux plate reader
Keywords: caspase 3/7, apoptosis, the BJ cell line, luminescence, NTPHTS, NTPHTS_NCGC, NIEHS, EPA, DSSTox, MLSMR, MLSCN, NIH Roadmap, qHTS, NCGC
With `Cc1nnc(NS(=O)(=O)c2ccc(N)cc2)s1`, the Potency result is “inactive”.

For the compound `N=C(N)c1ccc(OCCCCCOc2ccc(C(=N)N)cc2)cc1`, the Potency entry is “inactive”.

With `CC[C@H](C)C(=O)O[C@H]1C[C@@H](C)C=C2C=C[C@H](C)[C@H](CC[C@@H]3C[C@@H](O)CC(=O)O3)[C@H]21`, the Potency entry was “inactive”.

Regarding `CCc1cc(C(N)=S)ccn1`, the Potency result is “inactive”.

Regarding `COc1ccc2cc3[n+](cc2c1OC)CCc1cc2c(cc1-3)OCO2`, the Potency entry is “inactive”.

In the case of `C[C@]12C=CC(=O)C=C1CC[C@@H]1[C@@H]2C(=O)C[C@@]2(C)[C@H]1CC[C@]2(O)C(=O)CO`, the Potency entry is “inactive”.

On to `CC(=O)[C@H]1CC[C@H]2[C@@H]3CCC4=CC(=O)CC[C@]4(C)[C@H]3CC[C@]12C`, for which the Potency result is “inactive”.

As to `NNC(=O)c1ccncc1`, the Potency result was “inactive”.

In the case of `CC(=O)Oc1ccccc1C(=O)Nc1ncc([N+](=O)[O-])s1`, the Potency result was “inactive”.

As to `NC(N)=NC(N)=NCCc1ccccc1`, the Potency result is “inactive”.

In the case of `O=C(N[C@H](CO)[C@H](O)c1ccc([N+](=O)[O-])cc1)C(Cl)Cl`, the Potency entry is “inactive”.

In the case of `O=C(O)c1cc(=O)[nH]c(=O)[nH]1`, the Potency entry was “inactive”.

For the compound `Cc1noc(NS(=O)(=O)c2ccc(N)cc2)c1C`, the Potency entry was “inactive”.

As to `Cc1ncc([N+](=O)[O-])n1CCO`, the Potency entry was “inactive”.

With `CN(C)c1ccc(C(=C2C=CC(=[N+](C)C)C=C2)c2ccc(N(C)C)cc2)cc1`, the Potency was 15.8 µM (active).

Take `CC1=NN(c2ccccc2)C(=O)C1`: the Potency entry was “inactive”.

In the case of `Cc1cc(NS(=O)(=O)c2ccc(N)cc2)no1`, the Potency entry is “inactive”.

As to `Cc1ccnc2c1NC(=O)c1cccnc1N2C1CC1`, the Potency result was “inactive”.
